Where “and” joins values, the source holds several entries; their conditions need not be identical. Equal entries are not always repeated. Out of some 420,000 compounds screened, about 50,000 (12%) were called active. Roughly 26% stayed inconclusive and do not appear here. This is one part of a sample in which actives are shown more often than they occur. A number with no mark means an inactive call. The call rests on the fitted dose curve; in most records, active means well fitted inhibition curve with a large enough effect; inconclusive means small, poorly fitted or top-dose-only effect; inactive means flat fitted curve, though single readings scatter.
On the % scale 0 is the no-effect control and ±100 the full control effect; potency means the concentration at half of the fitted maximal effect.

The nature of the assay: qHTS for Inhibitors of human tyrosyl-DNA phosphodiesterase 1 (TDP1): qHTS in cells in presence of CPT. Further: nearly all actives have a fitted effect of over 55% in size. As to conditions: chicken DT40 Tdp1-/-;hTDP1 cells + 20 nM CPT, ATP luminescence, 48 h; series mostly up to 46.2 µM; activity change, negative = growth inhibition: at the top concentration. Summed up: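 Chicken DT40 Tdp1-/- cells complemented with human TDP1, 400 cells/well, exposed to compounds plus 20 nM camptothecin for at least 48 h at 37 C; viability read as ATP content by CellTiter-Glo luminescence.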
Background: In qHTS, concentration-response curves come from the screen itself.
On to `Cc1cc(NCc2ccco2)n2c(nc3ccccc32)c1C#N`, for which the “activity change, negative = growth inhibition” value is -21.1%.
Same read-out and setting: next, `CC(=O)NCC(=O)N1CCCC(C(=O)c2ccc3c4c(cccc24)CC3)C1` (stereo not drawn): -25.7%; `CCCCn1c(N)c(N(CCOC)C(=O)c2cccc(S(=O)(=O)N(C)c3ccccc3)c2)c(=O)[nH]c1=O`: 0.657%; `COc1ccc(/C=N/Nc2nc3ccccc3o2)cc1OC`: 2.57%.
`C=CCOc1ccc(/C=C/C(=O)OCC(=O)NCC2CCCO2)cc1` (stereo not drawn): the “activity change, negative = growth inhibition” value is -16.3%.
In the case of `CSc1ccc(C(=O)C2CCCN(C(=O)c3ccc(C)nc3)C2)cc1` (stereo not drawn), the Potency is 20.6 µM (active).
Consider `COc1cccc(NC(=O)N2CCN(C(=O)c3nsc4ccccc34)CC2)c1`, for which the “activity change, negative = growth inhibition” value was 5.7%.
On the same count and under the same terms, next, `Cc1cccc(N(CC(=O)N2CCCC2)S(C)(=O)=O)c1C`: -0.939%.
With `COc1cc(Br)cc2cc(S(=O)(=O)c3ccccc3)c(=O)oc12`, the “activity change, negative = growth inhibition” value is -17.1%.
With `CC(C)CN(C(=O)Cn1c(=O)cnc2ccccc21)C1CCS(=O)(=O)C1` (stereo not drawn), the “activity change, negative = growth inhibition” value was 0.278%.
As to `Nc1nonc1-c1nc2ccccc2n1Cc1ccc(F)cc1`, the Potency is 16.4 µM (active).
Still for that read-out and setting: next, `OCCNc1nc(Nc2ccc(Cl)c(Cl)c2)nc2ccccc12`: 18.4 µM (active).
Turning to `COc1cc(CN2CCCC(C(=O)c3ccc(SC)cc3)C2)cc(Cl)c1O` (stereo not drawn), the Potency is 11.6 µM (active).
Take `CC(C)C12CN3CC(C(C)C)(CN(C1)C3c1ccc(OCc3ccccc3)cc1)C2=O` (stereo not drawn): the “activity change, negative = growth inhibition” value is 0.582%.
For `O=C(c1ccc(S(=O)(=O)N2CCOCC2)cc1)N1CCN(c2ccccc2)CC1`, the “activity change, negative = growth inhibition” value is -0.43%.
For the compound `CC1CCCCC1NC(=O)CN1CCC(O)(c2ccc3c(c2)OCO3)CC1` (stereo not drawn), the “activity change, negative = growth inhibition” value was -38.1%.
The same measure, in the same setting: next, `CCOP(=O)(OCC)C(Nc1ccc([N+](=O)[O-])cc1)c1ccc(Cl)cc1` (stereo not drawn): -22%.
Same read-out and setting: the value for `CC1(c2nnc(-c3ccncc3)o2)CC(c2cccnc2)=NO1` (stereo not drawn) was 1.74%; that for `O=C(COC(=O)c1cncc(Br)c1)Nc1ccc(S(=O)(=O)N2CCOCC2)cc1` was -19.1%.
The same measure, in the same setting: next, `COc1ccccc1NC(=O)C1=C(C)Nc2ncnn2C1c1sccc1C` (stereo not drawn): -19.7%; `O=C(Cc1ccc([N+](=O)[O-])cc1)Nc1ccc(C(=O)N2CCOCC2)cc1`: -29%.
Consider `CSC1=N/C(=C\C=C\c2cccs2)C(=O)S1`, for which the Potency was 14.6 µM (active).
For `Oc1ccc2ccccc2c1C=Nc1ccccc1`, the “activity change, negative = growth inhibition” value is 1.22%.
On to `O=C(NC1CC1)C1CCCN(C(=O)NC2CCCCC2)C1` (stereo not drawn), for which the “activity change, negative = growth inhibition” value is -12.4%.
Same read-out and setting: the value for `CC(C)(C)c1ccc(C(CC(=O)O)NS(=O)(=O)Cc2ccccc2)cc1` (stereo not drawn) was -6.35%.
With `COc1ccc(-c2c3c(=O)n(C)c(=O)n(C)c3cn2-c2cccc(OC)c2)cc1`, the Potency is 29.1 µM (active).
Turning to `CCOC(=O)C1CCN(S(=O)(=O)c2ccc3c(c2)N(C(C)=O)CCO3)CC1`, the “activity change, negative = growth inhibition” value was -14.8%.
Regarding `Cn1cccc1C(=O)OCC(=O)c1ccc(Br)s1`, the “activity change, negative = growth inhibition” value was 2.4%.
On the same count and under the same terms, the value for `O=C(COc1ccccc1Cl)N1CCCCCCC1` was -1.73%.
On to `CCOC(=O)CSc1nc2c(sc(=S)n2CCc2ccccc2)c(=O)n1Cc1ccco1`, for which the Potency was 20.6 µM (active).
The same measure, in the same setting: next, `COc1ccc2ccccc2c1/C=N/NC(=O)c1cc(C)[nH]n1`: 8.2 µM (active).
As to `O=c1[nH]c2cccnc2n(CCNc2ncc(C(F)(F)F)cc2Cl)c1=O`, the “activity change, negative = growth inhibition” value was 5.87%.
On to `COc1cc(C)ccc1OCCSc1nc2ccc(NC(=O)c3ccc(C)cc3)cc2s1`, for which the “activity change, negative = growth inhibition” value is -27.4%.
Same read-out and setting: the value for `CNC(=S)Nc1ccc([N+](=O)[O-])cc1` was -11.1%.
Take `CC(Nc1nc(C(F)(F)F)nc2ccccc12)c1cccs1` (stereo not drawn): the Potency is 16.4 µM (active).
Take `CCOc1cc(C2C(C(=O)c3ccco3)=C(O)C(=O)N2Cc2ccccc2)ccc1O` (stereo not drawn): the Potency entry is “inactive”.
The same measure, in the same setting: next, `Oc1c(Cl)cc(Cl)c(Cl)c1Cc1c(O)c(Cl)cc(Cl)c1Cl`: 4.73 µM (active) and 23.1 µM (active) and 3.26 µM (active).
On to `CCc1nc(-c2cc(S(=O)(=O)N3CCN(c4ccc(OC)cc4)CC3)ccc2OC)no1`, for which the “activity change, negative = growth inhibition” value was -14.5%.
On the same count and under the same terms, the value for `C[C@H]1CN([C@@H](C)CO)C(=O)CCCn2cc(nn2)CO[C@@H]1CN(C)C(=O)Nc1ccccc1` was 8.28%; that for `COc1ccc2nc(SCc3ccccc3)nc(C)c2c1` was 6.25%.
`CNc1cc(-c2c(C)noc2C)ncn1`: the Potency is 13 µM (active).
On to `COc1ccc(CCNC(=O)c2ccc3c(c2)nc(C)n3-c2ccc(Br)cc2)cc1OC`, for which the Potency was 20.6 µM (active).
Regarding `O=C(O)c1ccccc1Cc1ccc(F)c2ccccc12`, the “activity change, negative = growth inhibition” value is 49.6%.
As for `C[C@@H]1NS(=O)(=O)c2cc(Cl)ccc2O[C@@H]1c1ccccc1`, the “activity change, negative = growth inhibition” value is -1.11%.
Same read-out and setting: the value for `O=C(O)c1ccc2c(=O)n3c(nc2c1)/C(=C/c1ccc(Cl)c([N+](=O)[O-])c1)CC3` was 8.58%.
Still for that read-out and setting: the value for `CCCn1c(N)c(C(=O)CSc2nc3ccccc3c(=O)n2-c2ccc(OC)cc2)c(=O)[nH]c1=O` was 1.77%; that for `COc1ccc(S(=O)(=O)NC(C)C)cc1C(=O)NC1CCCCC1` was 7.46%.
The same measure, in the same setting: the value for `COc1ccccc1C(c1nnnn1CC1CCCO1)N1CCN(c2ccccc2)CC1` (stereo not drawn) was -0.846%.
`CCN(CC(=O)Nc1ccc(NC(C)=O)cc1)C(=O)C1CC(=O)N(Cc2ccc(C)cc2)C1` (stereo not drawn): the “activity change, negative = growth inhibition” value is -13.7%.
The same measure, in the same setting: the value for `CN=C(c1ccccc1)c1c(C)cccc1C` was -7.69%; that for `O=C(NCCCO)/C(=C\C=C\c1ccccc1)NC(=O)c1ccccc1Cl` was -12.1%.
For `COc1ccc(-c2nnc3n2CCCCC3)cc1`, the “activity change, negative = growth inhibition” value was 8.16%.
Still for that read-out and setting: the value for `COc1ccc(C=Nc2cccc3ncccc23)cc1` was -27.3%.
Still for that read-out and setting: next, `COC(=O)C1(CCSC)NC(c2ccc(OC)cc2OC)C2C(=O)N(c3cccc(C(C)=O)c3)C(=O)C21` (stereo not drawn): -0.339%; `CCOC(=O)[C@]12CCC=C1N(Cc1ccccc1)C(=O)[C@H](CC(=O)N1CCCC1)C2`: -15.5%.
On the same count and under the same terms, the value for `O=C(CC1C(=O)NCCN1Cc1ccc(-c2ccccc2)cc1)NCc1ccncc1` (stereo not drawn) was -29.6%; that for `Cc1ccc(NC(=O)c2sc3nc(N)c(C#N)cc3c2N)cc1` was -7.66%; that for `COCCNC(=O)C(c1ccc(O)cc1)N(C(=O)CCC(=O)Nc1nccs1)c1ccc(C)cc1` (stereo not drawn) was 1.09%.
With `CCc1cc2c(cc3c(=O)n(CC(=O)N4CCN(c5cc(Cl)ccc5C)CC4)ncn32)s1`, the “activity change, negative = growth inhibition” value was -19.2%.
The same measure, in the same setting: next, `Cc1ccc(CN2C(=O)CCC2C(=O)NCCCN2CCCCC2C)cc1` (stereo not drawn): -1.28%; `O=C(O)CC(c1ccccc1F)N1Cc2ccccc2C1=O` (stereo not drawn): -6.62%.
For the compound `COc1cc(=O)n2c(c1C(=O)NC(C)c1ccco1)CCN(Cc1cc(C)cc(C)c1)CC2` (stereo not drawn), the activity change, negative = growth inhibition is -2.45% [at 9.04 µM].
Still for that read-out and setting: next, `COc1cc(C(=O)NCCOC(=O)c2cccc(N(C)C)c2)cc(OC)c1OC`: 7.13%.

These data come from PubChem BioAssay AID686979 (National Center for Advancing Translational Sciences (NCATS), 2013).
